Data taken from PubChem BioAssay AID1159580 (chemical genetic matrix, 2015).
Out of some 5,500 compounds screened, about 2,000 (36%) were called active. Not shown: some 18% with an inconclusive outcome. Cut-off read from the data, not from the text of the source: active = normalized growth mostly below about 0.91 (no sharp cut-off); inconclusive = no clear call, values can overlap the other calls; inactive = mostly above about 0.92. Some of the results follow.

Assay: chemical genetic growth profiling, strain panel (AID 1159580);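 note: tested at 20 µM; growth read once vehicle control cultures reached saturation at 30 °C; 1 = growth at the plate median or of vehicle wells; lower values mean less growth of the strain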
Details: growth OD
[1] = S. cerevisiae deletion strains, locus YAL013W, strain DEP1, hits give low values
[2] = S. cerevisiae deletion strains, locus YBR229C, strain ROT2, hits give low values
[3] = S. cerevisiae deletion strains, locus YDL101C, strain DUN1, hits give low values
[4] = S. cerevisiae deletion strains, locus YDL134C, strain PPH21, hits give low values
[5] = S. cerevisiae deletion strains, locus YDR150W, strain NUM1, hits give low values
[6] = S. cerevisiae deletion strains, locus YEL061C, strain CIN8, hits give low values
[7] = S. cerevisiae deletion strains, locus YGR078C, strain PAC10, hits give low values
[8] = S. cerevisiae deletion strains, locus YHR030C, strain SLT2, hits give low values
[9] = S. cerevisiae deletion strains, locus YHR087W, strain rtc3, hits give low values
[10] = S. cerevisiae deletion strains, locus YJR043C, strain POL32, hits give low values
[11] = S. cerevisiae deletion strains, locus YJR075W, strain HOC1, hits give low values
[12] = S. cerevisiae deletion strains, locus YLR039C, strain RIC1, hits give low values
[13] = S. cerevisiae deletion strains, locus YLR058C, strain SHM2 (second series), hits give low values
[14] = S. cerevisiae deletion strains, locus YLR085C, strain ARP6, hits give low values
[15] = S. cerevisiae deletion strains, locus YLR262C, strain YPT6, hits give low values
[16] = S. cerevisiae deletion strains, locus YML094W, strain GIM5, hits give low values
[17] = S. cerevisiae deletion strains, locus YMR219W, strain ESC1, hits give low values
[18] = S. cerevisiae deletion strains, locus YMR263W, strain SAP30, hits give low values
[19] = S. cerevisiae deletion strains, locus YNL153C, strain GIM3, hits give low values
[20] = S. cerevisiae deletion strains, locus YNL298W, strain CLA4 (second series), hits give low values
[21] = S. cerevisiae deletion strains, locus YNL322C, strain KRE1, hits give low values
[22] = S. cerevisiae deletion strains, locus YNR030W, strain Alg12, hits give low values
[23] = S. cerevisiae deletion strains, locus YPL055C, strain LGE1, hits give low values
[24] = S. cerevisiae deletion strains, locus YPL241C, strain CIN2, hits give low values
[25] = S. cerevisiae deletion strains, locus YPR135W, strain CTF4, hits give low values
[26] = S. cerevisiae strains, strain wild type, hits give low values
[27] = S. cerevisiae deletion strains, locus YAR019C, strain CDC15, hits give low values
[28] = S. cerevisiae deletion strains, locus YBL105C, strain PKC1, hits give low values
[29] = S. cerevisiae deletion strains, locus YBR135W, strain CKS1, hits give low values
[30] = S. cerevisiae deletion strains, locus YBR136W, strain MEC1, hits give low values
[31] = S. cerevisiae deletion strains, locus YBR160W, strain CDC28, hits give low values
[32] = S. cerevisiae deletion strains, locus YDL017W, strain CDC7, hits give low values
[33] = S. cerevisiae deletion strains, locus YDL028C, strain MPS1, hits give low values
[34] = S. cerevisiae deletion strains, locus YDL108W, strain KIN28, hits give low values
[35] = S. cerevisiae deletion strains, locus YDL132W, strain cdc53, hits give low values
[36] = S. cerevisiae deletion strains, locus YDL214C, strain PRR2, hits give low values
[37] = S. cerevisiae deletion strains, locus YDR052C, strain DBF4, hits give low values
[38] = S. cerevisiae deletion strains, locus YDR054C, strain cdc34, hits give low values
[39] = S. cerevisiae deletion strains, locus YDR226W, strain ADK1, hits give low values
[40] = S. cerevisiae deletion strains, locus YDR477W, strain SNF1, hits give low values
[41] = S. cerevisiae deletion strains, locus YER123W, strain YCK3, hits give low values
[42] = S. cerevisiae deletion strains, locus YER133W, strain GLC7, hits give low values
[43] = S. cerevisiae deletion strains, locus YFL009W, strain cdc4, hits give low values
[44] = S. cerevisiae deletion strains, locus YFL029C, strain CAK1, hits give low values
[45] = S. cerevisiae deletion strains, locus YFR003C, strain YPI1, hits give low values
[46] = S. cerevisiae deletion strains, locus YFR019W, strain FAB1, hits give low values
[47] = S. cerevisiae deletion strains, locus YFR028C, strain CDC14, hits give low values
[48] = S. cerevisiae deletion strains, locus YGR040W, strain KSS1, hits give low values
[49] = S. cerevisiae deletion strains, locus YGR052W, strain FMP48, hits give low values
[50] = S. cerevisiae deletion strains, locus YGR092W, strain DBF2, hits give low values
[51] = S. cerevisiae deletion strains, locus YHR079C, strain IRE1, hits give low values
[52] = S. cerevisiae deletion strains, locus YHR082C, strain KSP1, hits give low values
[53] = S. cerevisiae deletion strains, locus YHR205W, strain SCH9, hits give low values
[54] = S. cerevisiae deletion strains, locus YIL147C, strain SLN1, hits give low values
[55] = S. cerevisiae deletion strains, locus YJL095W, strain BCK1, hits give low values
[56] = S. cerevisiae deletion strains, locus YJL128C, strain PBS2, hits give low values
[57] = S. cerevisiae deletion strains, locus YJL157C, strain FAR1, hits give low values
[58] = S. cerevisiae deletion strains, locus YJR016C, strain ILV3, hits give low values
[59] = S. cerevisiae deletion strains, locus YJR066W, strain TOR1 (second series), hits give low values
[60] = S. cerevisiae deletion strains, locus YJR066W, strain TOR1, hits give low values
[61] = S. cerevisiae deletion strains, locus YKL048C, strain ELM1, hits give low values
[62] = S. cerevisiae deletion strains, locus YKL067W, strain YNK1, hits give low values
[63] = S. cerevisiae deletion strains, locus YKL101W, strain HSL1, hits give low values
[64] = S. cerevisiae deletion strains, locus YKL193C, strain SDS22, hits give low values
[65] = S. cerevisiae deletion strains, locus YKL203C, strain TOR2, hits give low values
[66] = S. cerevisiae deletion strains, locus YLR113W, strain HOG1, hits give low values
[67] = S. cerevisiae deletion strains, locus YLR133W, strain CKI1, hits give low values
[68] = S. cerevisiae deletion strains, locus YLR403W, strain SFP1, hits give low values
[69] = S. cerevisiae deletion strains, locus YML070W, strain DAK1, hits give low values
[70] = S. cerevisiae deletion strains, locus YMR001C, strain CDC5, hits give low values
[71] = S. cerevisiae deletion strains, locus YMR205C, strain PFK2 (second series), hits give low values
[72] = S. cerevisiae deletion strains, locus YMR277W, strain FCP1, hits give low values
[73] = S. cerevisiae deletion strains, locus YNL006W, strain LST8, hits give low values
[74] = S. cerevisiae deletion strains, locus YNL020C, strain ARK1, hits give low values
[75] = S. cerevisiae deletion strains, locus YNL161W, strain CBK1, hits give low values
[76] = S. cerevisiae deletion strains, locus YNL183C, strain NPR1, hits give low values
[77] = S. cerevisiae deletion strains, locus YNL207W, strain RIO2, hits give low values
[78] = S. cerevisiae deletion strains, locus YNL222W, strain SSU72, hits give low values
[79] = S. cerevisiae deletion strains, locus YNL307C, strain MCK1 (second series), hits give low values
[80] = S. cerevisiae deletion strains, locus YOL078W, strain AVO1, hits give low values
[81] = S. cerevisiae deletion strains, locus YOL136C, strain PFK27, hits give low values
[82] = S. cerevisiae deletion strains, locus YOR061W, strain CKA2, hits give low values
[83] = S. cerevisiae deletion strains, locus YOR119C, strain RIO1, hits give low values
[84] = S. cerevisiae deletion strains, locus YOR231W, strain MKK1, hits give low values
[85] = S. cerevisiae deletion strains, locus YOR329C, strain SCD5, hits give low values
[86] = S. cerevisiae deletion strains, locus YPL031C, strain PHO85, hits give low values
[87] = S. cerevisiae deletion strains, locus YPL153C, strain RAD53, hits give low values
[88] = S. cerevisiae deletion strains, locus YPL204W, strain HRR25, hits give low values
[89] = S. cerevisiae deletion strains, locus YPL209C, strain IPL1, hits give low values
[90] = S. cerevisiae deletion strains, locus YPL256C, strain CLN2, hits give low values
[91] = S. cerevisiae deletion strains, locus YPR025C, strain CCL1, hits give low values
[92] = S. cerevisiae deletion strains, locus YPR106W, strain ISR1, hits give low values
[93] = S. cerevisiae deletion strains, locus YPR111W, strain DBF20, hits give low values
[94] = S. cerevisiae deletion strains, strain NNK1, hits give low values
[95] = S. cerevisiae deletion strains, strain TSCII, hits give low values

Measured: normalized growth

COc1ccc(OC)c(CNC(=O)Cc2cccs2)c1
inactive: [1] 1.01 | [2] 1.03 | S. cerevisiae deletion strains, locus YCL061C, strain MRC1, hits give low values 1.03 | [3] 1.05 | [4] 0.997 | [5] 0.993 | [6] 0.995 | [7] 1.04 | [8] 1.04 | [9] 0.952 | [10] 1.03 | [11] 0.998 | [12] 1.04 | [13] 0.988 | [14] 0.994 | [15] 1.01 | [16] 0.962 | [17] 0.996 | [18] 1.01 | [19] 1.03 | [20] 1 | [21] 1 | [22] 1 | [23] 0.961 | [24] 0.983 | [25] 1.06 | [26] 1.01

COc1ccc(Br)c(C(=O)/C(C#N)=C/c2cccs2)c1
inactive: [28] 0.94 | [29] 0.903 | [30] 0.922 | [31] 0.921 | [32] 0.921 | [33] 0.909 | [34] 0.904 | [37] 0.929 | [39] 0.908 | [45] 0.918 | [47] 0.913 | [54] 0.919 | [56] 0.874 | [58] 0.915 | [70] 0.921 | [77] 0.917 | [85] 0.929 | [89] 0.926 | [91] 0.914 | [93] 0.935
active: [27] 0.765 | [3] 0.676 | [35] 0.871 | [36] 0.221 | [38] 0.696 | [40] 0.197 | [41] 0.122 | [42] 0.187 | [43] 0.861 | [44] 0.724 | [46] 0.149 | [48] 0.229 | [49] 0.205 | [50] 0.178 | [8] 0.125 | [51] 0.132 | [52] 0.15 | [53] 0.0479 | [55] 0.146 | [57] 0.181 | [59] 0.252 | [60] 0.146 | [61] 0.234 | [62] 0.262 | [63] 0.307 | [64] 0.787 | [65] 0.2 | [66] 0.23 | [67] 0.224 | [68] 0.081 | [69] 0.177 | [71] 0.287 | [72] 0.814 | [73] 0.875 | [74] 0.22 | [75] 0.836 | [76] 0.151 | [78] 0.861 | [79] 0.169 | [80] 0.722 | [81] 0.139 | [82] 0.344 | [83] 0.249 | [84] 0.187 | [86] 0.179 | [87] 0.198 | [88] 0.189 | [90] 0.16 | [92] 0.886 | [94] 0.676 | [95] 0.736

Cc1ccc(NC(=O)CC#N)c(C)c1
inactive: [1] 1.01 | [2] 1 | [3] 0.979 | [4] 1.01 | [5] 0.895 | [6] 1.03 | [7] 1.01 | S. cerevisiae deletion strains, locus YGR229C, strain SMI1, hits give low values 0.986 | [8] 0.959 | [9] 0.995 | [10] 0.96 | [11] 1.04 | S. cerevisiae deletion strains, locus YKL190W, strain CNB1, hits give low values 0.998 | [12] 0.974 | [13] 1 | [14] 1.05 | [15] 0.973 | [16] 1.04 | [17] 1.02 | [18] 0.998 | S. cerevisiae deletion strains, locus YMR307W, strain GAS1, hits give low values 1.03 | [19] 1.01 | [20] 0.988 | [21] 1.01 | [22] 1.02 | S. cerevisiae deletion strains, locus YOL006C, strain TOP1, hits give low values 0.951 | [23] 1.1 | [24] 1.03 | [25] 1.01 | [26] 0.976

O=C(Nc1ccc(SC(F)(F)F)cc1)Nc1ccc(Oc2cccc(C(F)(F)F)c2)nc1
active: [8] 0.769
inactive: [27] 0.995 | [28] 0.989 | [29] 0.992 | [30] 0.987 | [31] 0.992 | [32] 0.996 | [33] 0.988 | [3] 0.997 | [34] 0.993 | [35] 0.995 | [36] 0.941 | [37] 0.996 | [38] 0.994 | [39] 0.987 | [40] 0.982 | [41] 0.949 | [42] 0.95 | [43] 0.988 | [44] 0.996 | [45] 0.991 | [46] 0.921 | [47] 0.999 | [48] 0.975 | [49] 0.973 | [50] 0.995 | [51] 0.883 | [52] 1.05 | [53] 0.957 | [54] 0.994 | [55] 0.975 | [56] 0.946 | [57] 0.937 | [58] 1 | [59] 1.02 | [60] 1.02 | [61] 0.972 | [62] 0.956 | [63] 0.949 | [64] 1 | [65] 0.991 | [66] 0.873 | [67] 0.954 | [68] 0.977 | [69] 0.964 | [70] 0.996 | [71] 0.974 | [72] 0.996 | [73] 0.989 | [74] 0.947 | [75] 0.984 | [76] 1.01 | [77] 0.996 | [78] 0.991 | [79] 0.884 | [80] 1 | [81] 0.907 | [82] 0.983 | [83] 1.03 | [84] 0.958 | [85] 0.984 | [86] 0.97 | [87] 0.99 | [88] 0.958 | [89] 0.992 | [90] 0.897 | [91] 0.988 | [92] 0.992 | [93] 0.972 | [94] 0.999 | [95] 1
